Measurements from ChEMBL document CHEMBL3433997, “St. Jude Leishmania screening dataset” (2016).

Biological target: Solute carrier family 2, facilitated glucose transporter member 1 (Homo sapiens) (UniProt P11166)
Assay: ST_JUDE_LEISH: Cytotoxicity at 2uM final concentration against transgenic Leishmania Mexicana promastigotes LmGLUT1 that are glucose transport deficient and complemented with the human glucose transporter GLUT1. Activity is measured by DNA content using SYBR green in vitro
Assay type: functional

Sequence of Solute carrier family 2, facilitated glucose transporter member 1 (Homo sapiens) (P11166 whole entry): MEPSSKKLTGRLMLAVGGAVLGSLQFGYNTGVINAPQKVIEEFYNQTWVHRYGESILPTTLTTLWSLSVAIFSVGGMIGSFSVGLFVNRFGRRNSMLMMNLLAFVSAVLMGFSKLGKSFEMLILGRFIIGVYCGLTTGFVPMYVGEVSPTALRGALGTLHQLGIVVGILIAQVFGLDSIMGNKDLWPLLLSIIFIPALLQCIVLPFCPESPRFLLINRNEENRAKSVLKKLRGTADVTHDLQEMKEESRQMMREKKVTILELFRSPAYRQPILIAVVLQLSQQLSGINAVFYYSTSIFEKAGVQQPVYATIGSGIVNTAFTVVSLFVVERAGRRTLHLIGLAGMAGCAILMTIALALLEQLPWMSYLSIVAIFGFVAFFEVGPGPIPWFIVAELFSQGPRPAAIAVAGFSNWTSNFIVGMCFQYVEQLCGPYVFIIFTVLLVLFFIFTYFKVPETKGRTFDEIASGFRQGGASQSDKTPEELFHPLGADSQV

Point of comparison: `O=C(Nc1ccc(OC2CCN(Cc3ccsc3)CC2)c(Cl)c1)c1cccs1`, inhibition 7.63%. Against it:
- CCCc1cc(NC2CCN(C)CC2)nc(Nc2cccc(OC)c2)n1 — higher, 8.68%
- CS(=O)(=O)Cc1ccc(Nc2nccc(NC3CCN(c4nccc(C(F)(F)F)n4)CC3)n2)cc1 — lower, 2.96%
- OCCNc1nc(Nc2ccc(F)cc2)nc2ccccc12 — lower, 3.51%
- N#Cc1ccc(C=Cc2nccc3c2[nH]c2ccccc23)cc1 — higher, 10.9%
- CC(C)NC(C)(C)CN(Cc1ccc(-c2ccc(C(F)(F)F)cc2)cc1)C(=O)Cn1c(CCc2cccc(F)c2F)nc(=O)c2ccccc21 — lower, 0.37%
- CCc1cc2c(=O)c(-c3nc(C)cs3)c(N)oc2c(CN2CCCCC2)c1O — lower, 3.22%
- O=C1C(c2ccccc2)=C(Nc2cccc([N+](=O)[O-])c2)c2ccccc21 — lower, 4.58%
- O=C(Nc1ccc(-c2ccc(-c3nc4ccccc4[nH]3)s2)cc1)Nc1ccsc1 — lower, 0.72%
- CN(C)CCN1CCN(CCCN2c3ccccc3Sc3ccc(C(F)(F)F)cc32)CC1 — lower, 3.37%
- CCCC1(NC[C@@H](O)[C@H](Cc2ccccc2)NC(=O)c2cc(NCC)cc(N3CCCCS3(=O)=O)c2)CCCC1 — lower, 4.97%
- CS(=O)(=O)NCCCNCc1ccc(-c2ccc(-c3nc4cc(F)ccc4[nH]3)s2)cc1 — lower, -2.43%
- O=C(Nc1ccccc1)N(Cc1cccc(-c2cccc(CNCc3ccc4c(c3)OCO4)c2)c1)C1CCN(Cc2ccccc2)CC1 — lower, 0.53%
- O=C(Nc1ccccc1F)N(CCCn1ccnc1)Cc1csc(-c2ccc(CNCc3ccccc3)cc2)n1 — lower, -0.67%
- CC(C)n1cc(CN2CCCC(C(=O)Nc3cccc(-c4cc5ccccc5[nH]4)c3)C2)cn1 (stereo not given) — lower, 2.2%
- COc1ccc(CNCc2ccc(-c3ccc(-c4nc5cc(C(F)(F)F)ccc5[nH]4)cc3)cc2)cc1 — lower, 3.97%
- O=S(=O)(NCCN1CCCC1)c1ccc(-c2ccc(CNCc3ccc(F)cc3)cc2)cc1F — lower, 5.72%
- Cc1cc2cc(NC(=O)Nc3ccnc4ccccc34)ccc2n1C — lower, 0.22%
- COc1ccc2nccc([C@@H](O)CN3CCC(NCc4nc5c(cc4F)SCC(=O)N5)C(F)C3)c2c1 (stereo not given in full) — lower, 5.83%
- CCCCn1c(N)c(N(Cc2ccco2)C(=O)C=Cc2cc(OC)c3c(c2)OCCO3)c(O)nc1=O — lower, 3.56%
- CCc1cn2c3c(cc(C(=O)N[C@@H](Cc4cccc(Cl)c4)[C@H](O)CNC4CCOCC4)cc13)N(C)S(=O)(=O)CC2 — lower, 2.87%
- CCC1N=C(N)N=C(N)N1OCc1ccc(Cl)c(Cl)c1 (stereo not given) — lower, -0.58%
- CC1(C)NC(N)=NC(=N)N1OCc1cccs1 — higher, 10.6%
- Cc1cc(NC(=O)c2cccs2)ccc1OC1CCN(Cc2ccc(C#N)cc2)CC1 — lower, -0.77%
- COc1ccc(C=CC(=O)NC(=O)c2ccccc2OC(=O)c2ccccc2)cc1OC — lower, 2.48%
- COc1ccc2nc(C)cc(N/N=C/c3ccccc3[N+](=O)[O-])c2c1 — lower, 2.3%
- CCCCc1ccc(Cc2cnc3nc(N)nc(N)c3c2C)cc1 — higher, 11.6%
- CN1CCC(NCCS(=O)(=O)c2cccc(Nc3ccc(-c4cccc(F)c4)cn3)c2)CC1 — lower, 0.4%
- COc1cc(OC)c(NC(=O)COc2ccc(C)cc2)cc1Cl — lower, 1.6%
- CN(C)S(=O)(=O)c1ccc(N2CCN(CCC3(c4cccc(F)c4)CCN(C(=O)C(C)(C)C)CC3)CC2)c2nonc12 — higher, 9.09%
- O=C(Nc1ccc(Cl)cn1)c1sc2ccccc2c1O — lower, 3.18%
- CCN(CC)CCN(Cc1ccc(-c2ccc(C(F)(F)F)cc2)cc1)C(=O)Cn1c(SCc2ccc(F)cc2)nc(=O)c2sccc21 — lower, 5.28%
- CC1(C)NC(N)=NC(=N)N1OCCNCc1ccc(Cl)cc1 — lower, 4.58%
- CCOc1ccc(N2C(N)=NC(N)=NC2(C)C)cc1 — lower, 4.38%
- COc1ccc2nccc([C@@H](O)CN3CCC(NCc4cc5c(cc4F)SCC(=O)N5)CC3)c2n1 — higher, 9.08%
- Cn1c(=N)n(CC(=O)OCc2ccc(OCc3ccccc3)cc2)c2ccccc21 — lower, 2.99%
- Cc1nnsc1C(=O)Nc1ccc(-c2cccc(-c3nc4cc(F)ccc4[nH]3)c2)cc1 — lower, 1.36%
- C=CCOC(=O)N1CCC(CNCc2cccc(-c3ccc(-c4nc5cc(C(F)(F)F)ccc5[nH]4)cc3)c2)C1 (stereo not given) — lower, 2.19%
- CN(C)c1ccc(C(c2ccc(N(C)C)cc2)c2cc([N+](=O)[O-])ccc2Cl)cc1 — lower, 0.57%
- CCCCCC(C)N/C(=N/c1cccc(Cl)c1Cl)Nc1ccc(C#N)cc1O (stereo not given) — lower, 5.91%
